Screening results from PubChem BioAssay.
An excerpt weighted towards active compounds, which were near 4.1% of everything screened.
MPTP block: inhibitors of mitochondrial permeability transition pore; isolated mouse mitochondria, Ca2+ swelling absorbance, 30 min; inhibition, % at 10 µM; 360,000 tested, 1.4% active;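 active means inhibition of 50% or more, scaled per plate between neutral and stimulator controls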;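 further: 0% = DMSO wells given calcium and 100% = 1 mM EGTA wells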
beta cell repl: inducers of beta-cell replication in MIN6 cells; MIN6 cells proliferation, ATPlite luminescence, 48 h; cells starved in 0.2% serum; 100% = growth in 10% serum; proliferation, % at 10 µM; 330,000 tested, 0.29% active;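 active means compounds whose signal lies at least 3.5 SD above the mean of all wells on their plate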;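 further: 0% = DMSO-treated cells in low-serum medium and 100% = 10% serum control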
NR3A LBD binder: modulates the human NR3A ligand-binding domain | NR3A LBD differential scanning fluorimetry, Tm shift; 0% = protein alone, 100% = glycine-bound protein | Tm shift relative to glycine control, % at 25 µM | 340,000 tested, 2.5% active | AID 1259313;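 active means melting temperature shift of at least 10% of the positive control shift, at one fixed dose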
FAS TE block: FAS thioesterase (human) inhibition; P49327; recombinant FAS-TE, OMFH fluorogenic substrate, fluorescence endpoint; inhibition, % at 15 µM; 360,000 tested, 0.67% active;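 active means compounds whose normalised, plate-corrected inhibition of enzyme fluorescence in the single-dose primary screen is 50% or more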;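 further: 0% = DMSO with enzyme and 100% = substrate without enzyme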
pCIP destab: compounds decreasing mouse p/CIP protein stability. F442A p/CIP-EGFP cells, EGFP fluorescence, 16 h. decrease of EGFP signal, % at 10 µM. Q05BA5. 290,000 tested, 0.01% active;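 active means EGFP signal decrease of at least 30% at 10 µM or well 3 SD below plate mean, unless failing retest; inactive means the rest, including hits failing retest or dose response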
FAS-TE conf: confirmation of human fatty acid synthase thioesterase inhibitors. 2,300 tested, 45% active. shares compounds with FAS TE block. recombinant FAS-TE, OMFH fluorogenic substrate, fluorescence. inhibition, % at 15 µM;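 active means compounds inhibiting the enzyme by at least 50% at 15 µM in any one of the replicates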;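 further: 0% = enzyme with DMSO only and 100% = wells lacking enzyme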
* marks the source's active call; other numbers are inactive results; · = no result shown.

SMILES	MPTP block	beta cell repl	NR3A LBD binder	FAS TE block	pCIP destab	FAS-TE conf
COc1ccccc1C#CC1=CC(=O)CC(C)(C)C1	1.7	·	·	2.4	·	·
CN(C)CCCNC(=O)C[C@H]1C[C@H](C(=O)N2CCOCC2)[C@@]2(CCC3CCCC3)c3[nH]c4cc(-c5ccco5)ccc4c3CCN2C1=O	-3.8	·	-1.1	69.7*	·	78.4*
COc1ccc(CNC(=O)/C(C#N)=C2\N=C(NC(=O)c3cccs3)c3ccccc32)cc1	6.7	-3.4	0.4	51.3*	-11.2	33.5
CC(C)(C)N1C(=O)[C@H]2[C@@H](c3ccc(Br)cc3)N3C(=O)N(c4cccc(F)c4)C(=O)[C@@]3(Cc3ccccc3)[C@H]2C1=O	4.2	-7.0	-3.6	92.0*	·	36.2*
Cc1cccc(NC(=O)CN2C(=O)S/C(=C\C(=O)Nc3ccc(Cl)cc3)C2=O)c1	-0.4	-1.0	8.8	-2.8	18.7	·
N#Cc1cc2sc3nnc(-c4ccncc4)n3c2cc1C#N	-1.2	3.1	-4.1	74.7*	1.4	52.9*
CN1CCN(c2ncnc3c2ncn3[C@H]2CN(Cc3ccc(Cl)cc3)C[C@@H](CO)O2)CC1	-0.1	·	·	-6.3	·	·
COc1cc2c(cc1OC)C(=O)N1[C@H]3c4cc(Cl)ccc4OC[C@@H]3[C@H](c3ccccc3)[C@]1(C)C(=O)N2	-0.5	-7.9	-3.2	85.8*	·	39.8
CCOC(=O)[C@]12CCC=C1N(Cc1cccc3ccccc13)C(=O)[C@H](CC(=O)NCCCN1CCCC1=O)C2	1.7	·	·	-6.6	·	·
Cc1ccc(O)c(NC(=O)c2onc(C)c2Cl)c1	0.3	0.5	0.2	-6.9	3.6	·
O=C(Oc1ccc(N(Cc2cccs2)C2=NS(=O)(=O)c3ccccc32)cc1)c1ccccc1	8.3	-5.2	-1.6	59.7*	6.4	-8.4
Cc1cc(C)c(S(=O)(=O)NCCc2ccncc2)c(C)c1	0.1	-0.1	-1.0	-5.3	-9.9	·
COc1ccccc1-n1c2nc3ccccc3nc2c2c(=O)n(-c3cc(C)cc(C)c3)cnc21	0.0	-3.3	-2.4	92.0*	-12.4	33.0
CCOC(=O)Cn1c(=N)n(CCOc2ccc(OC)cc2)c2ccccc21	25.9	2.8	0.8	-7.9	-0.1	·
Cn1c(NCCc2ccncc2)nc2cc(-c3cccc(C(F)(F)F)c3)sc2c1=O	0.3	·	·	14.3	·	·
CCCC(=O)NC1=C(Cl)C(=O)c2ccccc2C1=O	23.2	·	-11.7	52.9*	·	55.5*
Cc1ccc(NC(=O)C2c3ccccc3-c3ccccc32)cc1	-2.1	·	·	0.5	·	·
Cc1ccc(C(=O)CN(CCCC(N)=O)S(=O)(=O)c2ccc([N+](=O)[O-])cc2)cc1	-2.3	1.9	0.9	68.0*	·	52.1*
COCC1CCN(C(=O)c2cc(COc3ccc(-n4cncn4)cc3)on2)CC1	2.3	-3.8	-3.0	-3.7	-12.5	·
O=S(=O)(Nc1ccc2c3c(cccc13)CC2)c1ccc(F)cc1	2.3	-0.8	-9.7	4.2	-17.3	·
O=C(NCCc1ccccc1)/C(=C\c1cccc([N+](=O)[O-])c1)NC(=O)c1ccco1	-0.2	0.0	-0.8	83.4*	-0.5	77.2*
COc1ccccc1CCN=C(N)NS(=O)(=O)c1ccc(F)cc1	1.0	2.8	0.3	-1.6	-2.3	·
CCc1cccc(CC)c1NC(=O)/C(C#N)=C/c1ccccc1C(F)(F)F	-0.4	-2.8	4.9	53.5*	-6.1	60.7*
NS(=O)(=O)c1ccc(NC(=O)Nc2ccccc2)cc1	3.1	-2.5	7.0	-6.5	5.2	·
O=C(Nc1nc(-c2ccccc2)cs1)c1ccco1	1.8	-0.1	-21.5	7.2	-27.1	·
SMILES	MPTP block	beta cell repl	NR3A LBD binder	FAS TE block	pCIP destab	FAS-TE conf
COc1ccc(C(=O)[C@@H]2CC[C@](C)(C(=O)O)C2(C)C)cc1	-0.8	-1.9	0.5	-10.7	·	·
CN(C)S(=O)(=O)c1ccc(N2CCCC2)c(C(=O)Nc2nc(-c3ccc(F)cc3)cs2)c1	-0.4	-2.2	-6.1	55.5*	7.0	23.8
C[C@@H]1CCCCO[C@@H](CN(C)S(=O)(=O)c2cccs2)[C@@H](C)CN([C@H](C)CO)C(=O)c2cc(NS(=O)(=O)c3ccccc3)ccc2O1	0.1	·	·	62.7*	·	14.3
CC1(C)CC2CC(C)(CN2S(=O)(=O)c2ccc(C(=O)Nc3cc(S(=O)(=O)N4CCOCC4)ccc3Cl)cc2)C1 (stereo not given)	2.6	0.0	0.0	76.4*	-7.6	22.9
COc1ccc(CCN(C)Cc2nc(-c3cnccn3)no2)cc1OC	0.4	-3.2	-1.2	-7.3	-5.4	·
N#Cc1ccc(-c2cccnc2)nc1SCc1ccc(Cl)cc1Cl	3.0	-1.7	-1.4	55.4*	0.2	16.4
O=c1[nH]c(CNCc2cccnc2)nc2ccccc12	-0.8	-0.3	0.2	-2.5	3.6	·
Cc1csc(NC(=O)C2CCN(S(=O)(=O)c3ccc4c(c3)oc(=O)n4C)CC2)n1	-0.4	-4.4	0.6	58.9*	-8.4	67.8*
Cc1ccc(NC(=S)NNC(C)(C)C)cc1	-1.8	-1.6	-0.6	-3.7	-2.3	·
O=C(NNS(=O)(=O)c1ccc([N+](=O)[O-])cc1)c1ccc2ccccc2c1O	0.1	-0.7	5.2	63.1*	4.5	76.7*
CC(C)CC(NC(=O)c1ccc(Cl)cc1)C(=O)OCc1cc([N+](=O)[O-])cc2c1OCOC2 (stereo not given)	1.6	-0.4	-8.0	52.1*	-13.9	37.2
Cc1coc(NC(=O)CSc2nc(-c3ccncc3)cc(C(F)(F)F)c2C#N)n1	-0.1	3.1	-0.8	55.3*	-13.3	36.6*
N#CC(C#N)=C1SC(=Nc2ccccc2)C(=Nc2ccccc2)N1c1ccccc1	6.4	·	-8.4	56.8*	·	37.0
Cc1nc(SCC(=O)N2CCCC2=O)c2c(C)c(C)sc2n1	0.9	·	·	-2.2	·	·
COC(=O)[C@@]12C[C@@H](CC(=O)NCc3cccc4ccccc34)C(=O)N(CCc3ccc(OC)c(OC)c3)C1=CCC(C)(C)C2	-0.2	·	·	·	·	·
COc1ccc(C(=O)N/C(=C\c2cn(S(=O)(=O)N(C)C)c3ccccc23)C(=O)NCCCN2CCOCC2)cc1	-0.8	6.2	-2.1	57.3*	-11.8	74.5*
COCCCNC(=O)CC1C[C@H](C(=O)N2CCOCC2)[C@@]2(CCC3CCCC3)c3[nH]c4ccc(OC)cc4c3CCN2C1=O (stereo not given in full)	0.1	·	-0.1	52.7*	·	64.1*
